Reference: the supplement of paper PMC8728848
The sample as a whole holds a higher share of the strongest signals than the screen did.

What was measured:
Assay in all cases: glycan array binding signal (z-score within array); higher = stronger binding
Conditions in all cases: glycan notation: IUPAC condensed, linker removed
[1] = molecular target: Gal(b1-4)GlcNAc(b1-3)[GlcNAc(b1-6)]Gal(b1-4)GlcNAc
In short: (§1)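 Glycan array data were curated from 3228 arrays in the Consortium for Functional Glycomics database and kept only where the protein sequence was available. Glycan names were converted to IUPAC-condensed notation, and columns mapping to the same glycan were averaged. The binding signal is a within-array Z-score, averaged across arrays of the same protein sequence at different concentrations or buffers and across linkers. Negative Z-scores can be read as non-binding.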

[2] = molecular target: Gal(b1-4)GlcNAc(b1-6)Gal(b1-4)GlcNAc
In short: as §1

[3] = molecular target: Gal(b1-4)GlcNAc6P
In short: as §1

[4] = molecular target: GalNAc4S6S(b1-4)GlcNAc
In short: as §1

[5] = molecular target: Glc(a1-4)Glc(a1-4)Glc(a1-4)Glc
In short: as §1

[6] = molecular target: GlcNAc(b1-2)Man(a1-3)[GlcNAc(b1-4)][GlcNAc(b1-2)Man(a1-6)]Man(b1-4)GlcNAc(b1-4)GlcNAc
In short: as §1

[7] = molecular target: GlcNAc(b1-3)Gal(b1-4)GlcNAc(b1-3)Gal(b1-4)GlcNAc(b1-3)Gal(b1-4)GlcNAc(b1-2)Man(a1-3)[GlcNAc(b1-3)Gal(b1-4)GlcNAc(b1-3)Gal(b1-4)GlcNAc(b1-3)Gal(b1-4)GlcNAc(b1-2)Man(a1-6)]Man(b1-4)GlcNAc(b1-4)[Fuc(a1-6)]GlcNAc
In short: as §1

[8] = molecular target: GlcNAc(b1-3)Man
In short: as §1

[9] = molecular target: GlcNAc(b1-4)GlcNAc(b1-4)GlcNAc
In short: as §1

[10] = molecular target: Kdn(a2-3)Gal(b1-4)[Fuc(a1-3)]GlcNAc
In short: as §1

[11] = molecular target: MurNAc(b1-4)GlcNAc
In short: as §1

[12] = molecular target: Neu5Ac(a2-3)Gal(b1-3)GlcNAc
In short: as §1

[13] = molecular target: Neu5Ac(a2-3)Gal(b1-3)GlcNAc(b1-2)Man(a1-3)[GlcNAc(b1-4)][Neu5Ac(a2-3)Gal(b1-3)GlcNAc(b1-2)Man(a1-6)]Man(b1-4)GlcNAc(b1-4)GlcNAc
In short: as §1

[14] = molecular target: Neu5Ac(a2-3)Gal(b1-4)GlcNAc(b1-2)Man(a1-3)[Neu5Ac(a2-3)Gal(b1-4)GlcNAc(b1-2)Man(a1-6)]Man(b1-4)GlcNAc(b1-4)GlcNAc
In short: as §1

[15] = molecular target: Neu5Ac(a2-3)Gal(b1-4)GlcNAc(b1-2)[Neu5Ac(a2-3)Gal(b1-4)GlcNAc(b1-6)]Man(a1-6)[Neu5Ac(a2-3)Gal(b1-4)GlcNAc(b1-2)Man(a1-3)]Man(b1-4)GlcNAc(b1-4)GlcNAc
In short: as §1

[16] = molecular target: Neu5Ac(a2-3)Gal(b1-4)GlcNAc(b1-3)GalNAc
In short: as §1

[17] = molecular target: Neu5Ac(a2-3)Gal6S(b1-4)GlcNAc
In short: as §1

[18] = molecular target: Neu5Ac(a2-3)[GalNAc(b1-4)]Gal(b1-4)Glc
In short: as §1

[19] = molecular target: Neu5Ac(a2-6)Gal(b1-3)GlcNAc(b1-3)[Gal(b1-4)GlcNAc(b1-6)]Gal(b1-4)Glc
In short: as §1

[20] = molecular target: Neu5Ac(a2-6)Gal(b1-4)GlcNAc
In short: as §1

[21] = molecular target: Neu5Ac(a2-6)Gal(b1-4)GlcNAc(b1-2)Man(a1-6)[Man(a1-3)]Man(b1-4)GlcNAc(b1-4)GlcNAc
In short: as §1

[22] = molecular target: Neu5Ac(a2-6)Gal(b1-4)GlcNAc(b1-2)[Neu5Ac(a2-6)Gal(b1-4)GlcNAc(b1-4)]Man(a1-3)[GlcNAc(b1-4)][Neu5Ac(a2-6)Gal(b1-4)GlcNAc(b1-2)[Neu5Ac(a2-6)Gal(b1-4)GlcNAc(b1-6)]Man(a1-6)]Man(b1-4)GlcNAc(b1-4)GlcNAc
In short: as §1

[23] = molecular target: Neu5Ac(a2-6)Gal(b1-4)GlcNAc(b1-6)[Gal(b1-3)]GalNAc
In short: as §1

[24] = molecular target: Neu5Ac(a2-6)GalNAc(b1-4)GlcNAc6S
In short: as §1

[25] = molecular target: Neu5Ac(a2-8)Neu5Ac(a2-3)[GalNAc(b1-4)]Gal(b1-4)Glc
In short: as §1

[26] = molecular target: Neu5Ac(a2-8)Neu5Ac(a2-8)Neu5Ac(a2-3)Gal(b1-4)Glc
In short: as §1

[27] = molecular target: Neu5Ac9Ac(a2-6)Gal(b1-4)GlcNAc
In short: as §1

[28] = molecular target: Neu5Gc(a2-8)Neu5Gc(a2-3)Gal(b1-4)GlcNAc(b1-3)Gal(b1-4)GlcNAc
In short: as §1

B1: Sp8391B-bot-388-20-388 (Bacteroides ovatus) (protein)
chain: GCQNNDENEQHYDNKLFISASNFTKEILFKAGDTNVETGLSVAIAKPEEHDIKVTMSPAPELLSTYKLAYYDETAVLLSEEHYSMPETSTTIKSGSIVSPELPIEFINTGELDIKTTYVLPVTIKSVEGIGVLQSAKTYYYVFRGASLINVVCNISRNRAYPDFKNDSKFNNLTENTMEILFKANSFPNTLNTLMGIESNYLLRIGDATIPNNQLQVATSVNNCTSADLQLESGKWYHVAVAFNKGNVKVYINGVEKLSGSTGKSSVSLGAKHTNEEDGSRCFWVGYSYKDDRYFDGVVSEVRIWNRALTAEEIQATNHFYTIEPESEGLIAYWKFDEGSGTVAKDYSVSGYDLTIEKEPKWESVSLPQ
For B1, the “glycan array binding signal (z-score)” value [1] was 0.193, the “glycan array binding signal (z-score)” value [2] was 0.486 and the “glycan array binding signal (z-score)” value [3] was 0.015. For the same binder, the “glycan array binding signal (z-score)” value [4] was -0.043, the “glycan array binding signal (z-score)” value [5] was -0.549 and the “glycan array binding signal (z-score)” value [6] was -0.101. For the same binder, the “glycan array binding signal (z-score)” value [7] was 2.65, the “glycan array binding signal (z-score)” value [8] was 0.083 and the “glycan array binding signal (z-score)” value [9] was -0.077. For the same binder, the “glycan array binding signal (z-score)” value [10] was 1.91, the “glycan array binding signal (z-score)” value [11] was -0.265 and the “glycan array binding signal (z-score)” value [12] was -0.213. The “glycan array binding signal (z-score)” value [13] was -0.652, the “glycan array binding signal (z-score)” value [14] was -0.533 and the “glycan array binding signal (z-score)” value [15] was 0.918. The “glycan array binding signal (z-score)” value [16] was -0.435, the “glycan array binding signal (z-score)” value [17] was -0.501 and the “glycan array binding signal (z-score)” value [18] was 0.131. For the same binder, the “glycan array binding signal (z-score)” value [19] was 6.14, the “glycan array binding signal (z-score)” value [20] was -0.355 and the “glycan array binding signal (z-score)” value [21] was 0.075. The “glycan array binding signal (z-score)” value [22] was 2.53, the “glycan array binding signal (z-score)” value [23] was -0.211 and the “glycan array binding signal (z-score)” value [24] was -0.019. The “glycan array binding signal (z-score)” value [25] was 0.19, the “glycan array binding signal (z-score)” value [26] was 0.117 and the “glycan array binding signal (z-score)” value [27] was -0.27. The “glycan array binding signal (z-score)” value [28] was -1.02.
